# This excerpt belongs to a sample that is enriched for hits.
# Pf Dd2 inh: inhibitors of Plasmodium falciparum Dd2 growth. P. falciparum Dd2 growth, SYBR Green, 72 h. Potency, µM (top dose mostly 28.9 µM), inactives show at the highest dose activity, negative = inhibition, usual class: inhibitors. hit rate 4.3% among 120,000; active = well fitted inhibition curve with a large enough effect;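 note: plate controls were DMSO vehicle for no effect and reference drug for full effect; nearly all actives have a fitted effect of over 65% in size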
#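 Readout: SYBR Green fluorescence, 485 nm excitation, 535 nm emission, after ~16 h lysis at 37C. Before that, Dd2-infected red cells (2.5% hematocrit) grew 72 h with compound, 29 uM top final concentration.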
# * hit, by the source's call; i = inactive; [ ] = dose if it differs, or a comment. Potency is the fitted concentration of half-maximal effect.
SMILES,Pf Dd2 inh
COc1cccc(OC)c1C(=O)NC1CC(=O)N(CCc2ccc(F)cc2)C1 (centres undefined),-0.1%
CN1CCC(C(=O)N2Cc3ccccc3CC3(CCCCN3Cc3ccncc3)C2)CC1 (centres undefined),8.91µM*
COc1ccc(CNC(=O)Cc2c(C)c3cc4c(C)coc4c(C)c3oc2=O)cc1,-1.4%
COCc1nc(C2CCN(C(=O)N(C)C)C2)no1 (centres undefined),-3.0%
Cc1cccc(C(=O)NCCc2noc(-c3cccnc3)n2)c1,-5.4%
O=C1NCCCCCCN(Cc2ccncc2)[C@@H]2CN(S(=O)(=O)c3ccc4c(c3)CCC4)CC[C@H]12,2.82µM*
O=C(O)[C@@H]1CN(Cc2ccccc2)C[C@@H]1C(=O)N1CCCC1,-5.0%
O=C(c1ccccc1)N1CCn2c(nn(-c3ccc(F)cc3F)c2=O)C1,4.8%
Cc1cccc(C(=O)Nc2cccc(-c3ccc(N4CCN(C)CC4)nn3)c2)c1,12.6µM*
O[C@@H]1C[C@@H](c2nc(Cc3ccc(F)cc3Cl)no2)N(Cc2ccc(OC(F)(F)F)cc2)C1,7.94µM*
CCCN1CCN(C(=O)c2cc(-c3ccc(F)cc3)cn2CC)CC1,-20.4%
CCOc1ccc(C(=O)Nc2ccc3c(c2)CCC(=O)N3CC(C)C)cc1,-17.0%
CCNC(=O)N[C@H]1CO[C@H]2[C@@H]1OC[C@@H]2n1nnnc1Oc1ccccc1,29.9%[44.1 µM]
CCCSc1nnc2n(-c3ccc(OC)cc3)c(=O)c3c4c(sc3n12)COC(C(C)C)C4 (centres undefined),10µM*
COc1ccc(C(CC(=O)NCCc2ccc(OC)c(OC)c2)c2c[nH]c3ccccc23)c(OC)c1 (centres undefined),11.2µM*
CN(C)c1ccc(CN2CCC(c3nc4ccncc4[nH]3)C2)cc1 (centres undefined),-17.7%[44.1 µM]
COc1ccc(CN2CCOC[C@H](OC)C2)cn1,4.8%[44.1 µM]
COc1ccc(CCN2CC(NCc3ccc(-n4cccn4)cc3)CC2=O)cc1 (centres undefined),-24.1%
Cc1ccc2c(C)c(C(=O)N(C)Cc3noc4c3CCCC4)oc2c1,-28.3%
CCCCN(C)CCCNC(=O)Cn1ncc2c3ccccc3n(Cc3cccc(Cl)c3)c2c1=O,5.62µM*
COc1cc(OC)cc(-c2nc3nc(C)c(CCC(=O)Nc4cc(C)cc(C)c4)c(C)n3n2)c1,8.91µM*
CCOc1ccc(NC(=O)c2c(C)oc3nc(C)nc(N4CCCC4)c23)cc1,i
Cc1nc(-c2ccccc2)n(Cc2cccc(C(F)(F)F)c2)c(=O)c1CCO,i
COc1ccc(C(=O)N2CC3(Cc4ccccc4N(C(C)=O)C3)C2)cc1,-19.9%
CCOc1ccc(-c2nnc(SCC(=O)c3ccccc3)n2-c2ccccc2)cc1,21.2%
SMILES,Pf Dd2 inh
O=C(NC1C[C@H]2CC[C@@H](C1)N2C(=O)Cc1ccc(Br)cc1)c1ccncc1 (some centres undefined),i
Cc1ccccc1OC1(C(=O)O)CCN(c2ncccc2C(N)=O)CC1,-2.7%
Cc1ccc(C(=O)NC[C@H]2O[C@@H](CC(=O)N3CCN(c4ccc(F)cc4)CC3)[C@H](O)[C@@H]2O)cc1,1.0%
CCCCCC(=O)Nc1nc2c(s1)C[C@@H]1[C@](C)(CO)[C@H](O)CC[C@@]1(C)[C@@H]2CC(=O)Nc1cccc(O)c1,12.6µM*
CCc1ccc(S(=O)(=O)N2CCC(Oc3ncccc3C(=O)N(C)C)C2)cc1 (centres undefined),i
Cc1c(-c2ccccc2F)[nH]c2ccc(CNC(=O)CCN3CCCO3)cc12,i
CCN1CCN(CC(O)COc2cccc(CNCCc3cccc(C)n3)c2)CC1 (centres undefined),i
CCOc1ccc2c(n1)CCN(C(=O)Cc1cccc(F)c1)C2,10.6%
CCN(CC)S(=O)(=O)c1ccc(NC(=O)c2cc3ccc4cccnc4c3[nH]2)cc1,11.2µM*
CCn1c(SCC(=O)Nc2cc(Cl)ccc2OC)nc2c([nH]c3ccccc32)c1=O,i
Cc1ccc(-c2cc(N3CCCN(C(=O)c4ccc(N(C)C)cc4)CC3)n[nH]2)cc1C,-21.4%
Cc1cc(CN(C)C(=O)[C@H]2C[C@@H](C(=O)O)N(C)[C@H]2c2cccc(F)c2F)on1,9.3%
CCc1nc(-c2c3n(c(=O)n(CC(=O)Nc4ccc(F)cc4)c2=O)CCCCC3)no1,0.9%
COc1ccc(NC(=O)C2Cc3ccccc3CN2S(=O)(=O)c2ccccc2)cc1OC (centres undefined),-24.6%
CCOc1ccc(CNC(=O)Cn2nc(N3CCN(c4ccccc4)CC3)ccc2=O)cc1,-2.1%
COc1cccc(CNCCSc2nnnn2C)c1OCc1ccc(F)cc1,-6.8%
CCc1ccc(C(=O)N2CCC(Cc3nc(C(C)C)no3)CC2)cc1,-23.8%
CCOc1cccc(C2c3c(-c4cc(C)ccc4O)n[nH]c3C(=O)N2Cc2ccco2)c1 (centres undefined),10µM*
CC(=O)N1CCCC1c1nc(C2CN(S(=O)(=O)c3cccnc3)C2)no1 (centres undefined),-21.1%
CC1=C(c2ccc(C)c(C)c2)S(=O)(=O)N=C1N1CCC(C(=O)N2CCC(C(N)=O)CC2)CC1,i
O=C(Cn1nc2n(c1=O)CCCCC2)Nc1ccc(C(F)(F)F)cc1,-3.4%
CCC(O)c1cc2n(n1)CCN(C(=O)c1nc(N)nc3c1CCCC3)C2 (centres undefined),-17.3%
Cc1nnc2n1CCC(NC(=O)Cc1cccs1)CC2 (centres undefined),49.8%
CC1(c2cccnc2)N(Cc2ccccc2)C(=O)OC12CCN(C(=O)Cc1ccc3c(c1)OCO3)CC2 (centres undefined),-3.1%
CCC1=C(C(=O)OC)C(c2cccc(C)c2)N2C(CC(=O)Nc3ccc(OC)cc3)=CSC2=N1 (centres undefined),3.16µM*
SMILES,Pf Dd2 inh
C#CCNC(=O)c1nc(-c2ccc(Cl)cc2)c2ccccn12,-26.3%[44.1 µM]
Cc1cc(Nc2cccc(C(F)(F)F)c2)nc2ccc(NC(=O)c3cccnc3)cc12,3.55µM*
COc1ccc(-c2nc(C3CC(=O)N(c4ccc(C)cc4)C3)no2)c(OC)n1 (centres undefined),73.6%
COc1ccc(CC(=O)NC2CCN(c3cc(-c4ccc(Cl)cc4)[nH]n3)CC2)cc1,-14.9%
O=C1CCN(S(=O)(=O)c2ccccc2)CCCN(C(=O)c2cccs2)CCN1,9.0%
COc1ccccc1-c1[nH]nc2ncc(-c3ccccc3F)nc12,-21.7%[44.1 µM]
CCC(C)NC(=O)N1CC(n2cc(C(=O)N3CCOCC3)nn2)C1 (centres undefined),-17.1%
COC(=O)CNC(=O)N1CCC(N2CC3CC(C2)[C@H]2CCCC(=O)N2C3)CC1 (some centres undefined),-2.0%
CC(C)CN1C(=O)c2ccccc2C(C(=O)N2CCSCC2)C12CCCC2 (centres undefined),-14.7%
CO[C@H]1C(=O)N(C2CCN(S(=O)(=O)c3ccccc3)CC2)[C@H]1c1ccncc1,21.2%
CCn1cc(C(=O)N2CCC(C3CCN(C(=O)NC)CC3)C2)cn1 (centres undefined),-8.6%
CCOc1ccc(-c2cn3c(n2)sc2cc(C(=O)NCCC4=CCCCC4)ccc23)cc1,7.08µM*
COc1ccc(N2CC(C(=O)NCCc3ccc(Cl)cc3)NC2=O)cc1 (centres undefined),-21.1%
CN(C)C(=O)c1cc2c(s1)CCC(C(=O)N1CCN(c3ccccn3)CC1)C2 (centres undefined),i
CC(C(=O)O)N1CC2(CCC1=O)CCN(C(=O)CN1CCCC1)CC2 (centres undefined),-12.4%
Cc1ccc(C(=O)NC2CCN(c3cnn(C)c(=O)c3)CC2)cc1C,-4.9%

# High-throughput results as filed in PubChem BioAssay.
